Assay [1] in a line: antimalarial activity against Dd2 strain (AID 2302;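 active = growth inhibition above 50% at the single 2 µM test dose, taken to imply half-maximal potency below 2 µM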;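 note: 0% = DMSO untreated growth and 100% = chloroquine plus artemisinin killed control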). Particulars: P. falciparum Dd2 in RBCs, LDH growth readout, 72 h; at 2 µM; stronger effect = higher value.
Assay [2] is described as follows: human hepatoma cell viability loss – ATP luminescence, cytotoxicity control for P. falciparum antimalarial project, primary screen (AID 2303;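 active = inhibition above 50%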;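 note: 0% = DMSO wells and 100% = digitonin-killed cells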). The following applies: HepG2 viability, 24-48 h, at 10 µM, stronger effect = higher value.
The target in assay [3] is L-lactate dehydrogenase (Plasmodium falciparum (isolate CDC / Honduras)) (UniProt Q27743). Nature of the assay: PfLDH activity inhibition – cell lysate, 3D7 strain, counter-screen for P. falciparum growth inhibition project (AID 2304).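 Note: 0% = vehicle and 100% = reference inhibitor.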 Particulars: P. falciparum 3D7 crude extract, LDH APAD/NBT absorbance; at 2 µM; stronger effect = higher value. A general note: Counterscreens check selectivity or assay interference.

The nature of assay [4]: inhibition of 3D7 malaria parasite growth – strain 3D7 (AID 2306).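 Note: 0% = DMSO wells and 100% = chloroquine plus artemisinin control wells.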 Particulars: P. falciparum 3D7 erythrocytic growth, LDH absorbance, 72 h; at 2 µM; stronger effect = higher value.
In assay [5] the target is Calcium-dependent protein kinase 1 (Plasmodium falciparum (isolate 3D7)) (UniProt P62344). As to the kind of experiment: PfCDPK1 kinase inhibitors, biochemical, TCAMS library (AID 1159585; cut-off not given, nearly all actives have IC50 up to about 0.98 µM;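 note: inhibitors leave more ATP so luminescence rises with inhibition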). Particulars: recombinant PfCDPK1, Kinase-Glo ATP depletion luminescence. (In general: In Kinase-Glo more light means more ATP remaining.)
Assay [6] addresses Plasmodium falciparum protein kinase 6 (PK6, PF3D7_1337100) (UniProt Q8IDW1). Nature of the assay: PfPK6 kinase inhibitors, biochemical, TCAMS library (AID 1159586). The following applies: recombinant PfPK6, Kinase-Glo ATP depletion luminescence.
The target of assay [7] is Protein kinase 7 (PK7), Plasmodium falciparum 3D7 (PF3D7_0213400) (UniProt Q7YTF7). As to the kind of experiment: inhibition of Plasmodium PK7 catalytic activity – biochemical, TCAMS antimalarial set, Kinase-Glo luminescence (AID 1159587). Particulars: recombinant PfPK7, Kinase-Glo ATP depletion luminescence.
Assay [8] deals with Calcium-dependent protein kinase 4 (Plasmodium falciparum (isolate 3D7)) (UniProt Q8IBS5). As to the kind of experiment: PfCDPK4 kinase inhibitors, biochemical, TCAMS library (AID 1159588; cut-off not given, nearly all actives have IC50 up to about 0.91 µM). Particulars: recombinant PfCDPK4, Kinase-Glo ATP depletion luminescence.

Values without a mark were called inactive. For some assays here: Results with a measured potency or affinity are listed apart. Calls of active or inactive are those of the source. Unless noted, the rule behind the calls is not given here.

The results in this text go back to PubChem BioAssay.

Sequence of Calcium-dependent protein kinase 1 (Plasmodium falciparum (isolate 3D7)) (P62344 whole entry, looked up): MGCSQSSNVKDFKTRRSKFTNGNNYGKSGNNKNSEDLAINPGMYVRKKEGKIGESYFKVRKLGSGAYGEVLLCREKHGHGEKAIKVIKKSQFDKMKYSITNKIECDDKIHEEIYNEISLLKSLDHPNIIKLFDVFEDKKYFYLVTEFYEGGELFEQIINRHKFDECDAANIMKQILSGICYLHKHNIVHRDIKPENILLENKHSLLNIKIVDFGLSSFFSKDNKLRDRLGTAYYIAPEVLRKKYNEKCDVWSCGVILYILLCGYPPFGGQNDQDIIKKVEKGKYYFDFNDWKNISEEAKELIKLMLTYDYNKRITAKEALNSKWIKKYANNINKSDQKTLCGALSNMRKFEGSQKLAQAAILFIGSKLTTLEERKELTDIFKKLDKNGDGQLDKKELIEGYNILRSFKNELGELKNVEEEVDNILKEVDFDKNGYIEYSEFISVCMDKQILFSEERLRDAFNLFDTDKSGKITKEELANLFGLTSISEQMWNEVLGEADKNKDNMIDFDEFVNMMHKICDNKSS
Sequence of Plasmodium falciparum protein kinase 6 (PK6, PF3D7_1337100) (Q8IDW1 1-305): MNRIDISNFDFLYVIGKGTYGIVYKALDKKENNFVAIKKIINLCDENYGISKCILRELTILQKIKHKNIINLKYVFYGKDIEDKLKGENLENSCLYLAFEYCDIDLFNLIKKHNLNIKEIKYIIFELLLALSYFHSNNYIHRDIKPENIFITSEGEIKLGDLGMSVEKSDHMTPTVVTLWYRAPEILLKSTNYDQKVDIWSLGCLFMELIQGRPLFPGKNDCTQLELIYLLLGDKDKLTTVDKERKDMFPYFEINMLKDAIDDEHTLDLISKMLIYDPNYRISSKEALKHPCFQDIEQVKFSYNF
Sequence of Protein kinase 7 (PK7), Plasmodium falciparum 3D7 (PF3D7_0213400) (Q7YTF7 1-343): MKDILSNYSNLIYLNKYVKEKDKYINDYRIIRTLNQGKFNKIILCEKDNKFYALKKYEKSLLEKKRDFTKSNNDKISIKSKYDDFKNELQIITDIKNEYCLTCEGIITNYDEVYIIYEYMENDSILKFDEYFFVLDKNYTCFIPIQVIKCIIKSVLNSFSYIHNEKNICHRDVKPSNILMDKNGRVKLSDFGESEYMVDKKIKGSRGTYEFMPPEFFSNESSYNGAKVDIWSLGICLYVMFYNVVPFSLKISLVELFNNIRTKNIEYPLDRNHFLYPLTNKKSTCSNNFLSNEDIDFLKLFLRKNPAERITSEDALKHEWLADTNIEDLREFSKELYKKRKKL
Sequence of L-lactate dehydrogenase (Plasmodium falciparum (isolate CDC / Honduras)) (Q27743 whole entry, looked up): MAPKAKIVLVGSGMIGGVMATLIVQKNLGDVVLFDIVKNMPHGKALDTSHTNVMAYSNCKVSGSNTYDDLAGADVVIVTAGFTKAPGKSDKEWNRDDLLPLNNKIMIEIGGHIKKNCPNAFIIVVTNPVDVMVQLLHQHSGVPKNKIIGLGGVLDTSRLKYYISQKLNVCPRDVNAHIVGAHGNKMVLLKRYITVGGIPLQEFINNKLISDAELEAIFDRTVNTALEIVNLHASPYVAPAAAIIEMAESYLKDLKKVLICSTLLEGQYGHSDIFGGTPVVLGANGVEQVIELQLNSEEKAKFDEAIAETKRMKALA
Sequence of Calcium-dependent protein kinase 4 (Plasmodium falciparum (isolate 3D7)) (Q8IBS5 whole entry, looked up): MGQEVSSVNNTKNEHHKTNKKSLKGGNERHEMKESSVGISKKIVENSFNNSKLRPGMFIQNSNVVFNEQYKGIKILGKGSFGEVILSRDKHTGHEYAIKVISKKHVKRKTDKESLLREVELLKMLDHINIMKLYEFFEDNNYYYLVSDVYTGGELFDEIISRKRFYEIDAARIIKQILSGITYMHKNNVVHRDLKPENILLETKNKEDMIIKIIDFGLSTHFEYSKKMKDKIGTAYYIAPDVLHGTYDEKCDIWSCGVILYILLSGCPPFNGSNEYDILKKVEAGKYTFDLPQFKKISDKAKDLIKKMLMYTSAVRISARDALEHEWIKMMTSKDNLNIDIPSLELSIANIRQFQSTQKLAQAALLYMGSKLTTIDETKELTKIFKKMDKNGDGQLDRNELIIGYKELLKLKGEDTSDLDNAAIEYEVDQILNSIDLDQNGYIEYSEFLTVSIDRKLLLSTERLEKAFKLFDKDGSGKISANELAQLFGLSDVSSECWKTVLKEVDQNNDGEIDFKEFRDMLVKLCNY

For orientation: inhibition means the relative decrease from the control value, in per cent. Turning to `O=C(NC1CCC(N2CCC(Cc3ccc(F)cc3)CC2)CC1)c1cc2ccccc2[nH]1` (configuration not stated), the growth inhibition in assay [1] was 39%; in assay [4], 98% (active). The inhibition was 60% (active) in assay [2] and -2% in assay [3]. In addition, the result in assay [5], in assay [6], in assay [7] and in assay [8] was inactive.
For the compound `Cc1nnsc1C(=O)Nc1ccc(-c2cccc(-c3nc4ccc(F)cc4[nH]3)c2)cc1`, the growth inhibition is 27% in assay [1] and 96% (active) in assay [4]. For the same compound, the inhibition was 44% in assay [2] and 2% in assay [3]. The result in assay [5], in assay [6], in assay [7] and in assay [8] was inactive.
With `CCN(CC)c1ccc(NC(=S)NC2CCN(CCCCCNC(=O)/C=C/c3ccc(Cl)c(Cl)c3)CC2)cc1`, the growth inhibition in assay [1] was 58% (active); in assay [4], 100% (active). Besides, the figures for the inhibition in assay [2] and in assay [3] were 16% and 3%, respectively. Moreover, the outcome in assay [5], in assay [6], in assay [7] and in assay [8] was inactive.
In the case of `Clc1cc2c(Nc3ccc(Oc4ccccc4)cc3)ccnc2cc1-c1ccc(CNCCN2CCOCC2)o1`, the growth inhibition in assay [1] is 89% (active); in assay [4], 100% (active). Further, the inhibition in assay [2] is -2%; in assay [3] it was -4%. Moreover, the outcome in assay [5], in assay [6], in assay [7] and in assay [8] was inactive.
Regarding `CCCC(=O)Nc1ccc(OCCCN(Cc2ccccc2C(F)(F)F)c2ccc(C#N)c(C(F)(F)F)c2)cc1`, the values for the growth inhibition in assay [1] and in assay [4] were 79% (active) and 89% (active), respectively. Further, the inhibition in assay [2] is -5%; in assay [3], 2%. For the same compound, the outcome in assay [5], in assay [6], in assay [7] and in assay [8] was inactive.
For `Cc1sc2ncnc(Sc3nnc(N)s3)c2c1C`, the growth inhibition was 100% (active) in assay [1] and 101% (active) in assay [4]. Also, the inhibition in assay [2] is 9%; in assay [3], -1%. In addition, the outcome in assay [5], in assay [6], in assay [7] and in assay [8] was inactive.
Regarding `CCN(CC)C(=O)c1cccc(/C=C/c2ccc(-c3c(C)[nH]c(C)c(Cl)c3=O)cc2)c1`, the growth inhibition in assay [1] and in assay [4] was 96% (active) each time. Also, the inhibition in assay [2] is 9%; in assay [3] it was 6%. In addition, the outcome in assay [5], in assay [6], in assay [7] and in assay [8] was inactive.
Turning to `N=C(N)CCN(Cc1ccccc1)c1ccc(Cl)cc1`, the growth inhibition in assay [1] and in assay [4] was 98% (active) throughout. For the same compound, the values for the inhibition in assay [2] and in assay [3] were 1% and 4%, respectively. Besides, the outcome in assay [5], in assay [6], in assay [7] and in assay [8] was inactive.
Regarding `CN(c1ccc(NC(=O)Nc2cc(C(C)(C)C)on2)cc1)c1ccnc(NCCOC(=O)Nc2cc(C(C)(C)C)on2)n1`, the growth inhibition was 54% (active) in assay [1] and 102% (active) in assay [4]. Moreover, the inhibition was 59% (active) in assay [2] and 4% in assay [3]. Also, the outcome in assay [5], in assay [6], in assay [7] and in assay [8] was inactive.
Take `CCCCCCc1c(C)[nH]c2cc(OC)ccc2c1=O`: the growth inhibition in assay [1] and in assay [4] was 97% (active) each time. Also, the inhibition in assay [2] is 10%; in assay [3] it was 3%. The result in assay [5], in assay [6], in assay [7] and in assay [8] was inactive.
`CC1(C)N=C(N)N=C(N)N1OCCCOc1cc(Cl)cc(Cl)c1`: the growth inhibition in assay [1] was 97% (active); in assay [4], 95% (active). In addition, the inhibition in assay [2] is 62% (active); in assay [3], 0%. Moreover, the result in assay [5], in assay [6], in assay [7] and in assay [8] was inactive.
Regarding `COc1cc2nc(Nc3ccc4c(cnn4Cc4ccccc4)c3)nc(Nc3ccc4c(cnn4Cc4ccccc4)c3)c2cc1OC`, the growth inhibition in assay [1] was 100% (active); in assay [4], 99% (active). Besides, the inhibition is 4% in assay [2] and 7% in assay [3]. In addition, the outcome in assay [5], in assay [6], in assay [7] and in assay [8] was inactive.
On to `Cc1ccc2nc(-c3ccccc3)cc(NN=Cc3cccnc3)c2c1`, for which the growth inhibition in assay [1] is 39%; in assay [4] it was 99% (active). In addition, the inhibition is 12% in assay [2] and 1% in assay [3]. The outcome in assay [5], in assay [6], in assay [7] and in assay [8] was inactive.
Turning to `O=C(/C=C/c1ccc(Cl)c(Cl)c1)NCCCCCN1CC[C@H](NC(=O)Nc2ccc(Oc3ccccc3)cc2)C1`, the growth inhibition in assay [1] was 14%; in assay [4], 100% (active). In addition, the inhibition is 47% in assay [2] and -9% in assay [3]. Also, the outcome in assay [5], in assay [6], in assay [7] and in assay [8] was inactive.
With `Cc1cc(C(=O)Nc2ccc3c(c2)CCN3C2CCN(Cc3ccc(F)cc3Cl)C2)no1` (configuration not stated), the figures for the growth inhibition in assay [1] and in assay [4] were 96% (active) and 95% (active), respectively. In addition, the inhibition is 7% in assay [2] and 1% in assay [3]. Besides, the outcome in assay [5], in assay [6], in assay [7] and in assay [8] was inactive.
For the compound `CC(C)c1ccc(CN2CCC(NC(=O)c3ccc(-c4cccc(F)c4)s3)CC2)cc1`, the growth inhibition in assay [1] was 12%; in assay [4] it was 83% (active). Besides, the inhibition in assay [2] is 47%; in assay [3], 3%. Also, the outcome in assay [5], in assay [6], in assay [7] and in assay [8] was inactive.
`S=c1nc(-c2ccccc2)n2ccsc2n1`: the growth inhibition is 0% in assay [1] and 95% (active) in assay [4]. In addition, the results for the inhibition in assay [2] and in assay [3] were 3% and -6%, respectively. Besides, the result in assay [5], in assay [6], in assay [7] and in assay [8] was inactive.
In the case of `CC1(C)CNCc2cc(NC(=O)/C=C/c3ccc(Cl)cc3)ccc21`, the growth inhibition was 26% in assay [1] and 82% (active) in assay [4]. The figures for the inhibition in assay [2] and in assay [3] were 23% and -9%, respectively. For the same compound, the result in assay [5], in assay [6], in assay [7] and in assay [8] was inactive.
For the compound `CN(C)CCNc1ncnc2c1[nH]c1ccc(Br)cc12`, the growth inhibition in assay [1] is 7%; in assay [4], 100% (active). Moreover, the inhibition in assay [2] was 2%; in assay [3], -2%. The outcome in assay [5], in assay [6], in assay [7] and in assay [8] was inactive.
